# Test results taken from PubChem BioAssay (NCI).
# The panel holds about 83,000 compounds, 20% with a hit somewhere; the sample as a whole holds those more often.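 Method: cells in 96-well plates; compound added at one concentration; 48 h incubation; percent growth measured; values under 10 scored active.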 Values without a mark were called inactive. Active and inactive are the calls of the source.
# Experiments:
# Assay in all cases: NCI-60 one-dose screen, 48 h (100 = growth as untreated, 0 = no growth, -100 = all killed)
# Details in all cases: 10 µM unless noted
# [1] = test system: SR leukemia
# [2] = test system: OVCAR-5 ovarian
# [3] = test system: OVCAR-4 ovarian
# [4] = test system: SK-OV-3 ovarian
# [5] = test system: IGROV1 ovarian
# [6] = test system: OVCAR-3 ovarian
# [7] = test system: HS 578T breast
# [8] = test system: NCI/ADR-RES ovarian
# [9] = test system: T-47D breast
# [10] = test system: BT-549 breast
# [11] = test system: MDA-MB-435 melanoma
# [12] = test system: SW-620 colon
# [13] = test system: HCT-116 colon
# [14] = test system: HCC-2998 colon
# [15] = test system: KM12 colon
# [16] = test system: OVCAR-8 ovarian
# [17] = test system: MCF7 breast
SMILES,growth [1],growth [2],growth [3],growth [4] [%],growth [5],growth [6],growth [7],growth [8] [%],growth [9],growth [10],growth [11],growth [12],growth [13],growth [14],growth [15],growth [16],growth [17]
C=C1C(=O)O[C@H]2[C@H]1CC/C(CNC(=O)c1cc3ccccc3[nH]1)=C\CC[C@@]1(C)O[C@@H]21,-37.4% (active),-46% (active),-7.16% (active),68,-26.3% (active),-93.8% (active),42.7%,22.4,-42.2% (active),-79.8% (active),-37.2% (active),-57.4% (active),-84% (active),-75.5% (active),-38.4% (active),,
O=C(CSc1nnc2sc(Nc3cccc(Cl)c3)nn12)c1ccc(F)cc1,90.9%,95.1%,101%,82.1,101%,106%,97.4%,96.4,76.4%,97.8%,100%,99%,85.8%,103%,95.8%,102%,90.4%
COc1ccc(-c2oc(=O)ccc2-c2cc(OC)c(OC)c(OC)c2)cc1O,8.87% (active),35.7%,47.6%,28.3,29.8%,-59.3% (active),-7.79% (active),29.1,44.7%,24.7%,-64.9% (active),14.8%,-30.2% (active),211%,22.6%,23.1%,10.6%
O=C(CN1C(=O)NC2NC(=O)NC21)N/N=C/c1ccc(Cl)cc1Cl (stereo not drawn),109%,105%,103%,102,103%,104%,103%,104,110%,98.9%,102%,104%,101%,110%,105%,109%,98%
CC1(C)CC[C@]2(C(=O)N3CCOCC3)CC[C@]3(C)C(=CC[C@@H]4[C@@]5(C)C/C(=C/c6ccncc6)C(=O)C(C)(C)[C@@H]5CC[C@]43C)[C@@H]2C1,-31.3% (active),30.3%,14.2%,28.9,33.1%,16.1%,27.5%,26.2,20.2%,-2.62% (active),6.81% (active),10.4%,-32.6% (active),-24.5% (active),6.58% (active),34%,8.43% (active)
COc1ccc(C2=Nc3c/c(=C\c4c(O)[nH]c5cc(Cl)ccc45)ccc3=N2)cc1,17%,77.5%,90.8%,46.4,86.9%,27%,81.7%,56.4,71.7%,77.5%,3.01% (active),57.9%,70.7%,73.6%,,71.9%,36.2%
CN1C(=O)N(C)C2C1NC(=S)N2/N=C/C=C/c1ccccc1[N+](=O)[O-] (stereo not drawn),15.2%,74.9%,51.1%,27,44.3%,8.13% (active),17.1%,29.1,22.4%,68.1%,-61.7% (active),22.7%,19.5%,60.5%,26.7%,36.3%,18.7%
O=C1/C(=C/c2cccc([N+](=O)[O-])c2)COc2ccc(O)cc21,8.9% (active),54.8%,74.4%,111,33.8%,34.4%,33.7%,42,46.2%,63.3%,12.4%,-47.3% (active),-44.6% (active),58.7%,15.5%,31.2%,-26.2% (active)
COc1ccc(OC)c(-c2cn3nc(-c4c[nH]c5ccc(Br)cc45)sc3n2)c1,22.1%,47.9%,-21.3% (active),80.8,40.6%,60%,43.7%,32.1,35.2%,76.2%,24%,-3.33% (active),13.2%,27.2%,11%,25.6%,12.5%
CC(O)c1ncc(/C=C2\SC(=S)N(Cc3ccccc3)C2=O)s1 (stereo not drawn),82.4%,98.6%,85.1%,96.6,100%,97.2%,109%,99.5,42.4%,92.9%,80.5%,90.3%,96%,120%,81%,102%,80.3%
O=C1NC(=C(Cl)Cl)/C(=N/S(=O)(=O)N2CCCCC2)N1,-46% (active),90.9%,79.9%,94,,-57% (active),29.1%,98.5,41.6%,63.6%,47.6%,-62.3% (active),6.37% (active),4.74% (active),5.62% (active),9.05% (active),10.1%
COc1ccc(C2=CN3CC=CCC3CC2=O)cc1 (stereo not drawn),90.3%,106%,109%,106,111%,,98.3%,107,90.6%,90.7%,106%,101%,93.1%,100%,104%,91%,105%
O=C(CBr)CN1C(=O)c2ccccc2C1=O,98.9%,97.4%,103%,99.7,103%,102%,105%,105,93.9%,111%,103%,109%,102%,98.8%,97.6%,,97.7%
N#Cc1nc(-c2ccc(F)cc2)oc1S(=O)(=O)N1CCN(c2ccc(F)cc2)CC1,6.45% (active),111%,105%,118,76%,91%,107%,94.7,85.8%,103%,86.8%,19%,46.7%,109%,102%,71.4%,40.9%
CCOC(=O)n1cc(-c2nonc2-c2cn(C)c3ccccc23)c2ccccc21,19.7%,55.6%,59.9%,45,46.8%,25.1%,29.3%,15.2,40.6%,55.3%,-8% (active),18.8%,22.3%,60.9%,29.1%,51.6%,21.6%
Cc1cccc(-n2c(C)nc3ccc(N4CCCNC4=O)cc3c2=O)c1,98%,112%,99.3%,114,111%,107%,111%,103,103%,108%,104%,104%,102%,109%,111%,99.5%,97.8%
COc1cc2c(c(OC)c1OC)C(=O)CC(c1cccc(NC(=O)c3ccccc3Br)c1)O2 (stereo not drawn),68.4%,117%,90%,108,102%,,79.5%,91.3,65.7%,98.7%,92.5%,97.3%,75.6%,106%,103%,80.1%,78.2%
CCN(CC)c1ccc(N2C(=O)/C(=C/c3cccs3)SC2=S)cc1,95.4%,95.4%,81.9%,113,99.4%,,103%,96.6,83%,102%,95.4%,103%,95.9%,110%,100%,99.6%,89.9%
